Reference: PubChem BioAssay AID1159580 (chemical genetic matrix, 2015)
In all, about 5,500 compounds went through this assay and about 2,000 (36%) were called active. Not shown: some 18% with an inconclusive outcome. Cut-off read from the data, not from the text of the source: active = normalized growth mostly below about 0.91 (no sharp cut-off); inconclusive = no clear call, values can overlap the other calls; inactive = mostly above about 0.92. Some of the results follow.

Test: chemical genetic growth profiling, strain panel (AID 1159580);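 note: tested at 20 µM; growth read once vehicle control cultures reached saturation at 30 °C; 1 = growth at the plate median or of vehicle wells; lower values mean less growth of the strain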
Conditions: growth OD

Measured: normalized growth

CC1(C)O[C@@H]2CC3C4CCC5=CC(=O)C=C[C@]5(C)[C@@]4(F)[C@@H](O)C[C@]3(C)[C@]2(C(=O)CO)O1 (some centres not stated)
inactive: S. cerevisiae deletion strains, locus YJR075W, strain HOC1, active compounds read low 1.01 | S. cerevisiae deletion strains, locus YKL009W, strain mrt4, active compounds read low 1.01 | S. cerevisiae deletion strains, locus YKL068W, active compounds read low 0.999 | S. cerevisiae deletion strains, locus YKL085W, strain MDH1 (second series), active compounds read low 0.996 | S. cerevisiae deletion strains, locus YKL085W, strain MDH1, active compounds read low 0.996 | S. cerevisiae deletion strains, locus YKL160W, strain elf1, active compounds read low 0.968 | S. cerevisiae deletion strains, locus YKL190W, strain CNB1, active compounds read low 1.02 | S. cerevisiae deletion strains, locus YKR001C, strain vps1, active compounds read low 1.01 | S. cerevisiae deletion strains, locus YKR026C, strain gcn3, active compounds read low 1.01 | S. cerevisiae deletion strains, locus YKR091W, strain srl3, active compounds read low 0.992 | S. cerevisiae deletion strains, locus YLL001W, strain dnm1, active compounds read low 1.01 | S. cerevisiae deletion strains, locus YLL026W, active compounds read low 0.982 | S. cerevisiae deletion strains, locus YLL041C, strain sdh2, active compounds read low 0.999 | S. cerevisiae deletion strains, locus YLR027C, strain aat2, active compounds read low 1 | S. cerevisiae deletion strains, locus YLR039C, strain RIC1, active compounds read low 1.01 | S. cerevisiae deletion strains, locus YLR058C, strain SHM2, active compounds read low 1.02 | S. cerevisiae deletion strains, locus YLR102C, strain apc9, active compounds read low 0.998 | S. cerevisiae deletion strains, locus YLR113W, strain HOG1, active compounds read low 0.984 | S. cerevisiae deletion strains, locus YLR221C, strain rsa3, active compounds read low 0.974 | S. cerevisiae deletion strains, locus YLR258W, strain gsy2, active compounds read low 0.979 | S. cerevisiae deletion strains, locus YLR262C, strain YPT6 (second series), active compounds read low 1.01 | S. cerevisiae deletion strains, locus YLR262C, strain YPT6, active compounds read low 1.03 | S. cerevisiae deletion strains, locus YLR268W, strain sec22, active compounds read low 1 | S. cerevisiae deletion strains, locus YLR320W, strain mms22, active compounds read low 0.96 | S. cerevisiae deletion strains, locus YLR330W, strain CHS5, active compounds read low 1.01 | S. cerevisiae deletion strains, locus YLR342W, strain FKS1 (second series), active compounds read low 1.01 | S. cerevisiae deletion strains, locus YLR342W, strain FKS1, active compounds read low 0.986 | S. cerevisiae deletion strains, locus YLR357W, strain rsc2, active compounds read low 0.948 | S. cerevisiae deletion strains, locus YLR370C, strain arc18, active compounds read low 0.996 | S. cerevisiae deletion strains, locus YLR371W, strain rom2, active compounds read low 0.995 | S. cerevisiae deletion strains, locus YLR384C, strain iki3, active compounds read low 0.995 | S. cerevisiae deletion strains, locus YLR418C, strain cdc73, active compounds read low 0.967 | S. cerevisiae deletion strains, locus YML016C, strain PPZ1, active compounds read low 1.01 | S. cerevisiae deletion strains, locus YML032C, strain rad52, active compounds read low 0.997 | S. cerevisiae deletion strains, locus YML120C, strain ndi1, active compounds read low 0.995 | S. cerevisiae deletion strains, locus YML124C, strain tub3, active compounds read low 1.01 | S. cerevisiae deletion strains, locus YMR058W, strain fet3, active compounds read low 1 | S. cerevisiae deletion strains, locus YMR078C, strain ctf18, active compounds read low 0.995 | S. cerevisiae deletion strains, locus YMR125W, strain sto1, active compounds read low 0.992 | S. cerevisiae deletion strains, locus YMR129W, active compounds read low 1.01 | S. cerevisiae deletion strains, locus YMR205C, strain PFK2, active compounds read low 0.961 | S. cerevisiae deletion strains, locus YMR223W, strain ubp8, active compounds read low 1.01 | S. cerevisiae deletion strains, locus YMR231W, strain pep5, active compounds read low 0.998 | S. cerevisiae deletion strains, locus YMR263W, strain SAP30, active compounds read low 1 | S. cerevisiae deletion strains, locus YMR307W, strain GAS1, active compounds read low 0.998 | S. cerevisiae deletion strains, locus YNL067W, strain RPL9B, active compounds read low 1.02 | S. cerevisiae deletion strains, locus YNL071W, strain lat1, active compounds read low 1 | S. cerevisiae deletion strains, locus YNL128W, strain TEP1, active compounds read low 1.02 | S. cerevisiae deletion strains, locus YNL153C, strain GIM3, active compounds read low 1.01 | S. cerevisiae deletion strains, locus YNL183C, strain NPR1, active compounds read low 0.955 | S. cerevisiae deletion strains, locus YNL209W, strain ssb2, active compounds read low 1 | S. cerevisiae deletion strains, locus YNL233W, strain BNI4, active compounds read low 1.01 | S. cerevisiae deletion strains, locus YNL248C, strain rpa49, active compounds read low 0.991 | S. cerevisiae deletion strains, locus YNL250W, strain rad50, active compounds read low 0.993 | S. cerevisiae deletion strains, locus YNL271C, strain bni1, active compounds read low 1.01 | S. cerevisiae deletion strains, locus YNL298W, strain CLA4, active compounds read low 1.01 | S. cerevisiae deletion strains, locus YNL307C, strain MCK1, active compounds read low 1 | S. cerevisiae deletion strains, locus YNL322C, strain KRE1 (second series), active compounds read low 0.961 | S. cerevisiae deletion strains, locus YNL322C, strain KRE1, active compounds read low 1.01 | S. cerevisiae deletion strains, locus YNR049C, strain mso1, active compounds read low 1.01 | S. cerevisiae deletion strains, locus YNR052C, strain pop2, active compounds read low 1 | S. cerevisiae deletion strains, locus YOL006C, strain TOP1, active compounds read low 1.02 | S. cerevisiae deletion strains, locus YOL012C, strain htz1 0.691 | S. cerevisiae deletion strains, locus YOL147C, strain pex11, active compounds read low 1.01 | S. cerevisiae deletion strains, locus YOR001W, strain rrp6, active compounds read low 1 | S. cerevisiae deletion strains, locus YOR061W, strain CKA2, active compounds read low 1.01 | S. cerevisiae deletion strains, locus YOR069W, strain VPS5, active compounds read low 1.02 | S. cerevisiae deletion strains, locus YOR070C, strain gyp1, active compounds read low 0.994 | S. cerevisiae deletion strains, locus YOR080W, strain dia2, active compounds read low 0.998 | S. cerevisiae deletion strains, locus YOR083W, strain WHI5, active compounds read low 0.956 | S. cerevisiae deletion strains, locus YOR106W, strain vam3, active compounds read low 0.966 | S. cerevisiae deletion strains, locus YOR136W, strain idh2, active compounds read low 0.998 | S. cerevisiae deletion strains, locus YOR144C, strain elg1, active compounds read low 1.01 | S. cerevisiae deletion strains, locus YOR184W, strain ser1, active compounds read low 0.99 | S. cerevisiae deletion strains, locus YOR231W, strain MKK1, active compounds read low 0.981 | S. cerevisiae deletion strains, locus YOR265W, strain rbl2, active compounds read low 0.985 | S. cerevisiae deletion strains, locus YOR270C, strain vph1, active compounds read low 1.04 | S. cerevisiae deletion strains, locus YOR290C, strain snf2, active compounds read low 0.979 | S. cerevisiae deletion strains, locus YOR316C, strain cot1, active compounds read low 0.994 | S. cerevisiae deletion strains, locus YPL051W, strain arl3, active compounds read low 0.976 | S. cerevisiae deletion strains, locus YPL055C, strain LGE1, active compounds read low 1.05 | S. cerevisiae deletion strains, locus YPL078C, strain atp4, active compounds read low 0.992 | S. cerevisiae deletion strains, locus YPL106C, strain sse1, active compounds read low 0.923 | S. cerevisiae deletion strains, locus YPL240C, strain hsp82, active compounds read low 1 | S. cerevisiae deletion strains, locus YPL241C, strain CIN2, active compounds read low 1.01 | S. cerevisiae deletion strains, locus YPL256C, strain CLN2, active compounds read low 0.97 | S. cerevisiae deletion strains, locus YPR119W, strain clb2, active compounds read low 0.994 | S. cerevisiae deletion strains, locus YPR141C, strain kar3, active compounds read low 0.998 | S. cerevisiae deletion strains, locus YPR163C, strain tif3, active compounds read low 1.01 | S. cerevisiae deletion strains, locus YPR167C, strain met16, active compounds read low 0.997 | S. cerevisiae deletion strains, strain wtn01, active compounds read low 0.989 | S. cerevisiae strains, strain wild type, active compounds read low 1.01
